# The whole screen tested about 13,000 compounds, of which about 3,200 (25%) showed an effect of 50% or more. This is one part of the list.
# Test system: P. falciparum stage V gametocytes
# Set-up: BacTiter-Glo ATP luminescence viability of purified stage V gametocytes in 384-well plates, per cent inhibition versus DMSO
# Settings: 48 h, 5 µM; inhibitor
row,SMILES,% Inhibition [%]
1,COc1ccc2nccc([C@@H](O)CN3CCC(NC(=O)Cc4ccc(Br)c5ccccc45)CC3)c2c1 [TCMDC-141168],-21.28
2,CCCN(CC1CC1)c1ncc(-c2cccc(CNCc3ccccc3O)c2)cn1 [TCMDC-133138],6.014
3,O=C(c1ccco1)N1CCN(c2ccc([N+](=O)[O-])c(NC3CC3)c2)CC1 [TCMDC-125397],97.95
4,CCCC(C)Nc1nc(C)cc(N[C@@H](Cc2ccccc2)C(=O)Nc2ccc(OC)cc2)n1 (stereo partly shown) [TCMDC-134881],-19.42
5,O=S(=O)(c1ccccc1)C1CC1 [TCMDC-132010],2.082
6,CCCC(CNCc1cccc(C)c1)CNc1cc(=O)c2ccccc2[nH]1 (stereo not shown) [TCMDC-139435],10.27
7,Cc1cc(N2CCCN(C)CC2)nc(Nc2ccc(Cl)cc2)n1 [TCMDC-137009],14.59
8,Cc1cc(Cl)c(S(=O)(=O)NC2CCCC2)cc1OCC(=O)NC1CCCCC1 [TCMDC-124353],26.39
9,CC(C)(C)[C@@H](Nc1ccc(C#N)c2ccccc12)C(=O)NC1(Cc2ccc(O)cc2)CCCC1 [TCMDC-136782],18.1
10,Cc1nc(-c2nc(NCCc3cnccn3)ncc2-c2ccsc2)sc1C [TCMDC-125363],69.56
11,COC(=O)c1ccc(CC(C)NCC(O)c2ccc(F)c(Cl)c2)cc1 (stereo not drawn) [TCMDC-131517],4.686
12,O=C(/C=C/c1ccc(Cl)c(Cl)c1)NCCCCCCN1CCCN(C(=O)Nc2cccc(Cl)c2)CC1 [TCMDC-135939],-30.78
13,O=C(/C=C/c1cccc(Br)c1)NCCCCCN1CCC(c2c[nH]c3ccccc23)CC1 [TCMDC-139233],3.439
14,Cc1ccoc1C(=O)Nc1ccc(-c2cccc(-c3nc4c(C)cccc4[nH]3)c2)cc1 [TCMDC-136837],-21.37
15,C=CCOC(=O)O[C@@H]1[C@@H](OC(=O)OCC=C)[C@@H](OC)O[C@H](COC(c2ccccc2)(c2ccccc2)c2ccccc2)[C@H]1OC(=O)OCC=C [TCMDC-139139],34.95
16,N#Cc1ccc(-c2ccc(C(=O)NC3CCN(CCN4CCC(c5cn(CCOC6CCCCO6)c6ccccc56)CC4)CC3)cc2)cc1 (stereo not shown) [TCMDC-138855],104.1
17,CCN(CC)CCN(Cc1ccc(-c2ccc(C(F)(F)F)cc2)cc1)C(=O)Cn1c(CCc2ccc(F)c(F)c2F)nc(=O)c2ccccc21 [TCMDC-140952],68.69
18,Clc1ccc2c(NCCc3ccccc3)ccnc2c1 [TCMDC-138551],-1.928
19,CN1CCN(C(=O)CN2CCC3(CCC2=O)NC(=O)c2ccccc2O3)CC1 (stereo not shown) [TCMDC-125378],-32.42
20,CCC(C)C#Cc1c(C)nc(N)nc1N (stereo not shown) [TCMDC-137729],-55.19
21,CCc1ccc(N2C(=O)C3C(Cc4ccc(OC(C)(C)C)cc4)NC4(C(=O)N(Cc5ccccc5)c5ccc(F)cc54)C3C2=O)cc1 (stereo not shown) [TCMDC-139770],11.03
22,CC(=O)Nc1ccc(C(=O)Nc2cccc(-c3ccc(-c4nc5ccc(F)cc5[nH]4)cc3)c2)cn1 [TCMDC-136826],-35.51
23,O=C(/C=C/c1ccc(Cl)c(Cl)c1)NCCCCCN1CCC(NC(=O)Nc2ccc(Oc3ccccc3)cc2)C1 (stereo not shown) [TCMDC-139528],-43.31

row,SMILES,% Inhibition [%]
1,CS(=O)(=O)c1ccc(CNCc2cccc(-c3cccc(-c4nc5ccc(F)cc5[nH]4)c3)c2)cc1 [TCMDC-132907],-11.65
2,Cc1cc2nc(-c3cc(-c4cccc(NS(C)(=O)=O)c4)cnc3N)[nH]c2cc1C [TCMDC-133558],-28.88
3,CNC(=O)c1cc(NCCCNCc2ccc(Cl)c(C(F)(F)F)c2)nc2ccccc12 [TCMDC-141082],72.56
4,Oc1ccc(-c2cc(-c3ccc(O)cc3)nc(-c3ccccc3)n2)cc1 [TCMDC-123851],-22.65
5,Cc1nc(-c2ccc(-c3ccc(C(=O)Nc4ccc(C(C)C)c(OCCN(C)C)c4)cc3)c(C)c2)no1 [TCMDC-138990],-34.94
6,CCOC(=O)CC[C@H](NC(=O)c1ccc(NS(=O)(=O)c2ccc(-c3cnc(N)[nH]c3=O)cc2)cc1)C(=O)OCC [TCMDC-137679],3.183
7,CC(C)Cn1ccc2c3c(N)nc(N)nc3ccc21 [TCMDC-137997],21
8,COc1cc2nc(NCCCO)nc(Nc3ccc(Oc4ccccc4)cc3)c2cc1OC [TCMDC-138255],110.2
9,CCOC(=O)c1cn(CC)c2cc(F)c(OC3CC4CCC3(C)C4(C)C)cc2c1=O (stereo not shown) [TCMDC-124161],-18.01
10,COc1cc2c(=O)c(Cc3ccc(Cl)cc3)c(C)[nH]c2cc1F [TCMDC-137280],22.18
11,O=C(NCCCCCN1CCC(c2c[nH]c3ccccc23)CC1)c1ccc(Cl)c(Cl)c1 [TCMDC-139112],-15.31
12,Cc1cccc2[nH]c(-c3cccc(-c4cccc(NC(=O)C(C)CN5CCN(C)CC5)c4)c3)nc12 (stereo not shown) [TCMDC-137150],88.37
13,COc1c(C2CCN(CCCCNC(=O)c3ccc(-c4ccc(C#N)cc4)cc3)CC2)cc(Cl)c2c1CCCC2 [TCMDC-135288],-31.75
14,C=CCOC(=O)N1CCC(CNCc2cccc(-c3cccc(-c4nc5cccc(C)c5[nH]4)c3)c2)C1.O=C(O)C(F)(F)F (stereo not drawn) [TCMDC-133038],-20.08
15,CS(=O)(=O)c1ccc(CCNCc2ccc(-c3ccc(CN(C(=O)C4CC(=O)c5ccccc54)C4Cc5ccccc5C4)cc3)nc2)cc1 (stereo not shown) [TCMDC-141509],97.27
16,O=C(Nc1ccc(Cl)cc1)N(CC1CC2CCC(C1)N2Cc1ccc(C(F)(F)F)cc1)c1ccc(N2CCOCC2)c(F)c1 (stereo not shown) [TCMDC-135859],42.25
17,COc1cccc(C(=O)NCCOc2ccccc2)c1Oc1ccccc1 [TCMDC-141238],4.712
18,CCCCn1c(Sc2ccc(C#N)c([N+](=O)[O-])c2)nnc1-c1cc(OC)cc(OC)c1 [TCMDC-135578],32.96
19,CN1CCN(c2ccc(Nc3ccnc4ccc(-c5ccccc5)cc34)cc2)CC1 [TCMDC-123917],-37.23
20,CC(C)CCn1c(Sc2ccc(C#N)c([N+](=O)[O-])c2)nnc1-c1ccc(N(C)C)cc1 [TCMDC-135617],45.75
21,Cc1ccccc1NC(=S)NC1CCN(CCCCCNC(=O)/C=C/c2ccc(Cl)c(Cl)c2)CC1 [TCMDC-135897],97.66
22,CCC(C)CN1CCN(c2cc(NC(=O)c3cccs3)ccn2)C(C)C1 (stereo not shown) [TCMDC-134995],14.25
23,O=S(=O)(Nc1cccc(CCN2CCCCC2CCN2CCCC2)c1)c1cccc2ccccc12 (stereo not shown) [TCMDC-134092],40.53

row,SMILES,% Inhibition [%]
1,c1cc(OCCN2CCCC2)ccc1CNC1CCN(CC2CCCCC2)CC1 [TCMDC-141656],42.11
2,COc1ccc(NC(=O)Nc2cc(C)nc3ccccc23)cc1Cl [TCMDC-139820],-57.55
3,Cn1c(NC2=NC3(c4ccccn4)N=C(Nc4nc5ccccc5n4C)NC3(c3ccccn3)N2)nc2ccccc21 (stereo not shown) [TCMDC-139096],50.49
4,COc1ccc(-c2ccc(NC(=O)c3ccc(F)cc3)cc2)cc1CN1CCCN(C)CC1 [TCMDC-132514],15.06
5,CC(=O)N1N=C(c2ccc(F)cc2)Sc2c1nc(-c1ccccc1)n2C(C)=O [TCMDC-125192],62.08
6,Cc1cc(O)cc2c(C3CCN(CC4CCN(C(=O)/C=C/c5ccc(Cl)c(Cl)c5)CC4)CC3)c[nH]c12 [TCMDC-140065],-70.17
7,O=C(/C=C/c1ccc(Cl)c(Cl)c1)NCCCCCN1CCC(C(=O)Nc2cccc(Cl)c2)CC1 [TCMDC-136120],-13.38
8,Oc1ccc(Cl)cc1CN1CCC(CCOC(c2ccccc2)c2ccccc2)CC1 [TCMDC-136036],7.087
9,Cn1c2c(c3ccccc31)CN(CCC1(c3ccc(Cl)c(Cl)c3)CN(C(=O)c3ccccc3)CCO1)CC2 (stereo not shown) [TCMDC-135562],-29.91
10,COc1cccc(-c2nn(C)c3sc(C(=O)NCCN4CCN(c5ccccc5F)CC4)cc23)c1 [TCMDC-123585],-24.43
11,CSc1ccc2ccccc2c1CCNCCCCNCCc1c(SC)ccc2ccccc12 [TCMDC-137763],109.4
12,O=C(/C=C/c1ccc(Cl)c(Cl)c1)N1CCC(CCN2CCC(c3c[nH]c4cc5c(cc34)OCO5)CC2)CC1 [TCMDC-139836],55.11
13,CC(C)Cc1cn(-c2nc(-c3nc4ccccc4[nH]3)cs2)c2cc(Cl)ccc12 [TCMDC-132300],-85.76
14,COc1ccc(-c2cncc(-c3ccc(OC)c(OC)c3)n2)cc1OC [TCMDC-138247],25.57
15,O=C(NCCCN1CCC(N2CCCCC2)CC1)C1=Cc2cc(Br)ccc2OC1 [TCMDC-124696],29.02
16,CN1CCN(c2ccnc3ccc(NC(=O)Nc4c(Cl)cccc4Cl)cc23)CC1 [TCMDC-139352],-27.77
17,CC(=O)c1sc(Cc2nc3ccccc3s2)nc1C [TCMDC-125337],10.02
18,Cc1ccc(NC(=O)c2ccc(CN3CCCN(CCC(C)C)CC3)cc2)cc1F [TCMDC-136410],-21.57
19,COc1cc2nc(Nc3ccc4c(cnn4Cc4ccccc4)c3)nc(Nc3ccc4c(cnn4Cc4ccccc4)c3)c2cc1OC [TCMDC-138020],106.8
20,Cc1cc(N2CCC(NS(=O)(=O)c3cccc4cccnc34)CC2)nc(Nc2cccc(C#N)c2)n1 [TCMDC-134212],-0.7992
21,Cc1ccc(Nc2nnc(SCC(=O)Nc3ccc(CN4CCCC4)cc3)s2)cc1 [TCMDC-125043],65.4

# — publication PMC4552634, “A New Set of Chemical Starting Points with Plasmodium falciparum Transmission-Blocking Potential for Antimalarial Drug Discovery” (PLoS ONE, 2015)
